Screening data (PubChem BioAssay)
Only some compounds are listed: those with a hit (about 4.2% of all), similar ones and a draw of the others.
GDH-TPI counter: counter-screen for M. tuberculosis FBA inhibitors: GDH-TPI coupled enzymes; GDH-TPI coupled enzyme counterscreen, NADH absorbance; 360,000 tested, 1.2% active; inhibition, % at 4.8 µM; in the data active means inhibition above about 30%;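 further: 0% = DMSO wells and 100% = wells lacking the enzyme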
BJeLR lethal: BJeLR cell viability loss. BJeLR (HRASV12) viability, CellTiter-Glo ATP luminescence, 48 h. inhibition, % (test concentration not listed). 300,000 tested, 0.17% active; in the data active means inhibition above about 50%
FBA Mtb inh: inhibits M. tuberculosis FBA enzyme; purified M. tuberculosis FBA, fluorescence read-out; inhibition, % at 1 µM; 360,000 tested, 2.3% active; AID 588726; P9WQA3; in the data active means inhibition above about 27%;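 further: 0% = vehicle and 100% = reference inhibitor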
Target sequence (P9WQA3 whole entry, looked up): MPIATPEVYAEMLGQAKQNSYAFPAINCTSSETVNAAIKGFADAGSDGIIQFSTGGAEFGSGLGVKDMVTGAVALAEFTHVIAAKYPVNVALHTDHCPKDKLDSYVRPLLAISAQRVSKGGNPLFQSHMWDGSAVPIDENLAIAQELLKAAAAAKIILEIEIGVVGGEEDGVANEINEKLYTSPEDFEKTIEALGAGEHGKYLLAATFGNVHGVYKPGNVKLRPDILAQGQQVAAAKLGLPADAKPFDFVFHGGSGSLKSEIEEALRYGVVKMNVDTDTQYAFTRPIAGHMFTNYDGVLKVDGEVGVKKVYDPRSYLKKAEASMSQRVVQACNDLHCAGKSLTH
RecA intein inh: inhibitors of M. tuberculosis RecA intein splicing; cell-free RecA intein splicing, fluorescence; inhibition, % (no concentration beside the values); 290,000 tested, 0.75% active; in the data active means inhibition above about 30%;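 further: 0% = vehicle wells and 100% = reference inhibitor control wells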
PrPC surface inh: cell surface PrPC inhibition, primary TR-FRET screen; P04156; inhibition, % at 13.8 µM; TR-FRET read-out; 370,000 tested, 0.43% active; in the data active means inhibition above about 24%; further: 0% = median of the test wells and 100% = reference compound wells
Numbers without * were called inactive; i = inactive; . = no result shown; + = active, no number.

SMILES | GDH-TPI counter | BJeLR lethal | FBA Mtb inh | RecA intein inh | PrPC surface inh
Cc1cc(=O)[nH]c(N/N=C/c2c[nH]c3ccccc23)n1 | 18.0 | 6.1 | -3.9 | . | 1.1
Cc1c(C)c2c(OCC(=O)N3CCC(O)CC3)cc3c(c2oc1=O)CCC(C)(C)O3 | 31.4* | -1.4 | + | . | -7.7
CCn1c(=O)c2cc(C(=O)N3CCCC3)sc2c2ccccc21 | . | 12.4 | . | 0.9 | .
CCn1cc(/C=C(\NC(=O)c2ccccc2F)C(=O)NCCCn2ccnc2)c2ccccc21 | 32.8* | -1.3 | -5.1 | 0.3 | -11.7
O=C1OCCN1C(=O)[C@H]1[C@H](c2ccccc2)C(c2cccc(Cl)c2)=NN1c1ccc(Br)cc1 | 8.2 | . | 54.1* | . | 1.3
C[C@H](O)[C@@H]1CN2CCc3ccc(-c4ccc5c(c4)OCO5)cc3[C@@H]2C[C@@H]1N(C)C(=O)c1ccco1 | . | . | . | . | -1.9
CCCC1CCC2(CC1)CCC2OC(=S)Nc1cccc(I)c1 (centres undefined) | . | . | . | . | 4.5
O=C(CSc1nnc(-c2ccc(Cl)cc2)n1-c1ccccc1)NN=Cc1c[nH]c2ccccc12 | . | . | . | . | 19.8
CCCN1C/C(=C/c2ccc3c(c2)OCO3)C(=O)/C(=C/c2ccc3c(c2)OCO3)C1 | 13.2 | 53.2* | -2.1 | 1.3 | -3.0
COC(=O)[C@]12C[C@H](CC(=O)NCCCN3CCCC3=O)C(=O)N(Cc3ccco3)C1=C[C@H](C1CCCC1)O[C@@H]2C | . | . | . | . | 0.1
C=CCn1c(=O)[nH]c2cc(C(=O)N3CCN(c4ccc(C(C)=O)cc4)CC3)ccc2c1=O | 35.6* | -0.7 | -0.6 | 2.5 | 3.5
CCN(CC)c1ccc(/C=N/NC(=O)c2ccc(Br)o2)cc1 | 22.1 | -0.5 | -2.3 | 1.2 | 6.1
O=C1[C@H]2C[C@@]3(n4ccc5ccccc54)c4ccccc4N(S(=O)(=O)c4ccccc4)[C@H]3N2C(=O)CN1Cc1ccccc1 | . | . | . | . | 12.0
Cc1ccc2nc3c(cc(C(=O)NCC4CCCO4)c(=N)n3CCCOC(C)C)c(=O)n2c1 (centres undefined) | -8.4 | . | + | i | -44.7
CCC(C)c1ccc2oc(-c3ccc(NC(=O)c4ncn[nH]4)cc3)nc2c1 (centres undefined) | 31.0* | -9.1 | 3.8 | -1.3 | 9.9
CCn1nc2cc(C(=O)NCc3cc(C(F)(F)F)cc(C(F)(F)F)c3)ccc2c1OC | 1.2 | -10.3 | 39.2* | 1.3 | 15.4
O=C(Cn1nnc(-c2ccc(N3CCOCC3)cc2)n1)c1cccc(F)c1 | . | . | . | . | -6.2
COC(=O)[C@]12C[C@H](CC(=O)NCC3CCCCC3)C(=O)N(Cc3ccccc3)C1=C[C@H](C1CCCC1)O[C@@H]2C | . | . | . | . | 11.6
O=C(CSc1ncnc2c1nnn2Cc1ccc(F)cc1)NCC1CCCO1 (centres undefined) | 4.7 | 3.5 | -1.6 | 38.6* | 5.2
Cc1ccc(/C=C2\SC(=O)N(CCC(=O)N3CCN(C)CC3)C2=O)cc1 | 35.3* | 0.5 | 0.2 | 0.2 | 0.8
CC1CCCCC1NC(=O)c1cc2c(=O)n3ccccc3nc2n1C (centres undefined) | 10.4 | 3.2 | 180.2* | i | -6.8
CN(C)C1=NC(=O)/C(=C\c2ccccc2)S1 | 31.1* | 1.8 | -3.5 | 0.4 | -21.0
NS(=O)(=O)c1ccc(N2C(=O)C(=O)/C(=C(/O)c3ccccc3)C2c2ccc(Cl)cc2)cc1 (centres undefined) | 38.8* | -2.7 | -3.3 | 1.5 | 4.3
O=C1C=CC2(C=C1)O[C@H](Cc1ccccc1)[C@@H](Cc1ccccc1)O2 | -2.3 | . | -0.6 | . | 88.9*
C=CCn1c(-c2cccc(OC)c2)nc2nc3ccccc3nc21 | 53.8* | -3.1 | 2.7 | 2.7 | -39.4
SMILES | GDH-TPI counter | BJeLR lethal | FBA Mtb inh | RecA intein inh | PrPC surface inh
O=C(OCC#CCSc1nnc(-c2cccc3ccccc23)o1)c1ccc(Cl)c(C(F)(F)F)c1 | . | . | . | . | -7.0
COc1cc(N)c(Cc2nccc3cc(OC)c(OC)cc23)cc1OC | 7.0 | 3.2 | 1.2 | 45.7* | -6.2
Cc1cc(=O)oc2c(CN3CCCC3)c(O)ccc12 | 19.3 | -11.7 | + | -59.1 | 14.3
Cc1ccc(/C=c2\sc3n(c2=O)CN(c2cccc(Br)c2)CN=3)o1 | 18.9 | 3.9 | -1.0 | -2.2 | -6.6
Cc1cccn2c(=O)c3cc(S(=O)(=O)c4ccccc4)c(=N)n(Cc4ccco4)c3nc12 | 6.3 | -16.5 | 21.5 | -216.5 | 0.2
CCN(CC)C(=O)COc1ccc(/C=N/NC(=O)c2cc(-c3ccccc3OC)nc3ccccc23)cc1OC | 42.4* | 7.3 | -0.7 | 2.2 | 2.8
CC1CCCC=CC2CC(OC(=O)CN(C)C)CC2C(O)C=CC(=O)O1 (centres undefined) | 0.0 | . | -0.4 | . | 90.3*
CN(c1ccccc1)c1nc(N)c([N+](=O)[O-])c(Nc2ccccc2)n1 | 10.3 | 5.5 | -4.8 | -1.3 | -3.5
COc1ccc(C2CC(=O)C=C3c4ccc(OC)cc4CCC32)cc1 (centres undefined) | 25.7 | . | 4.3 | . | -5.5
O=C(c1cc(=O)[nH]c2ccccc12)N1CCN(c2ccc([N+](=O)[O-])cc2)CC1 | 35.1* | -4.7 | -6.7 | -1.9 | -30.4
O=C(COc1ccc2ccc(=O)oc2c1)N1CCN(c2ccc(F)cc2)CC1 | -2.6 | 3.6 | -2.4 | 2.7 | 2.5
Cc1c(OCC(=O)N2CCN(c3ccccc3)CC2)ccc2c3c(c(=O)oc12)CCCC3 | -8.2 | -2.9 | -6.8 | 0.7 | 2.1
